Assay results as given in ChEMBL document CHEMBL3988442, “University of Dundee, Small-Polar-MMV Screening Library” (2021).

Biological target: T1, Arginase-2, mitochondrial (Homo sapiens) (UniProt P78540)
T1 sequence (whole entry): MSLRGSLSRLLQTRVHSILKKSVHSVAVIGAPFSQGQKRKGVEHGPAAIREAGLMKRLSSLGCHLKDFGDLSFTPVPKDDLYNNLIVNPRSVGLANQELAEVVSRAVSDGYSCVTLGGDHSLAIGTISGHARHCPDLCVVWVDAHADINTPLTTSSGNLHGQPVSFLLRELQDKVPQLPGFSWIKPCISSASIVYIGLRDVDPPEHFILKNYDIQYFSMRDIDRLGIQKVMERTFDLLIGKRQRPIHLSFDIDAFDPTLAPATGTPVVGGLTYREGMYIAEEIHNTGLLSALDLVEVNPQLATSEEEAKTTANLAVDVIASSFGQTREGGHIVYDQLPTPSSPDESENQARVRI
Test: in vitro enzyme assay to detect the production of urea directly proportional to the activity of Arginase II
Assay type: functional
Parameters: scale not given: in the data most compounds retested in dose-response had high values
Settings: 33.3 µM

Going from `Cn1ccc(CN2CCC(COC3CCCC3)CC2)cc1=O` to `NC(=O)C1CCCN(C(=O)c2cnc3c(cnn3C3CCCC3)c2)C1` (stereo not given), the Percent Effect falls from 3.66% to -3.04%.

Going from `CCCC(NC(=O)c1cc(C)ccc1C)c1nnn[nH]1` (stereo not given) to `Cc1cc(C)n(CC2CCCN2C(=O)c2ccc3c(c2)nnn3C)n1` (stereo not given), the Percent Effect falls from 20.8% to 7.27%.

Going from `Cc1ccc(NC2CCN(C(=O)CN(C)C3CC3)CC2)nn1` to `O=C(NCc1ccc(F)cc1)N1CCC(C2OCCO2)CC1`, the Percent Effect falls from 0.645% to -8.28%.

Compared with `CCCOCC(=O)NC1CCc2nc(C)cn2C1` (stereo not given), `COC(=O)CCN1CCCC1c1ccccc1Cl` (stereo not given) is higher in Percent Effect: -9.47% for the first, -1.56% for the second.

Going from `CNC(=O)c1cc2c(nc1NCC(C)C)CCN(S(=O)(=O)C1CC1)CC2` to `CC(C)n1cc(S(=O)(=O)N2CCCCC2)cn1`, the Percent Effect falls from -1.24% to -2.29%.

Compared with `Cc1cccc(N2CCN(C(=O)CN3CCN(CCO)CC3)CC2)c1`, `N#CCSCCCN1CCCN(C(=O)c2ccccc2)CC1` is higher in Percent Effect: 0.798% for the first, 3.19% for the second.

First: CNc1cccc(C2CCCN(C(=O)c3ccncc3)C2)n1 (stereo not given)
Second: Cc1cncc(C2CCCN(C(=O)c3scnc3C)C2)n1 (stereo not given)
The Percent Effect of the first is higher: -0.232% for the first, -2.09% for the second.

First: CCN(CC)C(=O)Cn1ccc2cc(NC(=O)C3CCCO3)ccc21 (stereo not given)
Second: Cc1nccn1-c1cc(CNC(=O)CCNC(=O)C2CCCC2)ccn1
The Percent Effect of the first is higher: -1.53% for the first, -4.68% for the second.

First: Cc1nccn1-c1cc(CNC(=O)C(C)(C)C)ccn1
Second: Cc1csc(CNC(=O)N(C)Cc2cnn(C)c2)n1
The Percent Effect of the first is higher: 34.1% for the first, -4.25% for the second.

First: CCOc1ccc(C(=O)NS(=O)(=O)c2cncc(Br)c2)cc1OC
Second: COc1ccc(NC(=O)NCC(O)c2ccc(F)cc2F)c(OC)c1 (stereo not given)
The Percent Effect of the first is lower: 3.81% for the first, 10.5% for the second.

Going from `CC(C)CNC(=O)CN1C=Nc2ccccc2S1(=O)=O` to `Cc1nn(C)cc1CN1CCC(C2Nc3ccccc3S(=O)(=O)N2)CC1` (stereo not given), the Percent Effect falls from 2.16% to 0.232%.

First: CC(CNC(=O)N1CCSCC1)Cc1cccs1 (stereo not given)
Second: Cc1noc(-c2ccc(N3CCCC(C(=O)N4CCSCC4)C3)nc2)n1 (stereo not given)
The Percent Effect of the first is lower: -2.08% for the first, -1.36% for the second.

Compared with `NS(=O)(=O)CCNC(=O)c1nnn(-c2ccc(F)cc2)c1C1CC1`, `O=C(NCCOCC(F)(F)F)c1ccc(-c2ccco2)[nH]c1=O` is lower in Percent Effect: 14.6% for the first, -0.802% for the second.

Compared with `O=C(NCCO)Nc1cccc(Cl)c1SC(F)F`, `Cc1ccc(Cl)cc1C(=O)N1CCC2(CC1)c1ccccc1[C@@H](N)[C@@H]2O` is lower in Percent Effect: 0.883% for the first, -2.38% for the second.

Compared with `Cc1nc(CN2CCCCC2Cn2cncn2)nc2ccccc12` (stereo not given), `Cc1nc(C)n(CC2CCCN(CCCOc3ccccc3)C2)n1` (stereo not given) is lower in Percent Effect: 1.47% for the first, 1.07% for the second.

Going from `COCCc1noc(CN2CCN(CC(O)c3ccccc3)CC2)n1` (stereo not given) to `COc1ccc(CNC2CCN(CCc3ccncc3)CC2)cc1O`, the Percent Effect rises from 1.07% to 26.7%.

First: Cc1nn(C)c(C)c1C1CCCN1CC(=O)NC(C1CC1)C1CC1 (stereo not given)
Second: Cc1ncsc1CN1CC[C@H]2OCC[C@@]2(C(=O)NC(C)C)C1
The Percent Effect of the first is lower: -4.01% for the first, 0.645% for the second.

Compared with `Cn1ccc(C(=O)NC2CCC23CCN(C(=O)c2ccncc2)CC3)c1` (stereo not given), `CN(CC(=O)N1CCN(c2ncccn2)CC1)c1ccc(Cl)cn1` is higher in Percent Effect: 0% for the first, 14.3% for the second.

Going from `CC(=O)NCCNC(=O)CN1CCN(Cc2nccn2C)C(C)C1` (stereo not given) to `CC(C)c1nnc2n1CCN(Cc1csc(CC(=O)N(C)C)n1)C2`, the Percent Effect falls from 0.185% to -4.6%.

Going from `O=C1[C@@H]2CCN(Cc3ccoc3)C[C@@H]2OCCN1Cc1cccnc1` to `O=C(N[C@@H]1CN(Cc2ccc3c(c2)OCO3)[C@@H]2CCCO[C@@H]21)C1CC1`, the Percent Effect falls from -0.699% to -55%.

Biological target: T2, Proteasome subunit beta (Trypanosoma cruzi) (UniProt O96673)
T2 sequence (whole entry): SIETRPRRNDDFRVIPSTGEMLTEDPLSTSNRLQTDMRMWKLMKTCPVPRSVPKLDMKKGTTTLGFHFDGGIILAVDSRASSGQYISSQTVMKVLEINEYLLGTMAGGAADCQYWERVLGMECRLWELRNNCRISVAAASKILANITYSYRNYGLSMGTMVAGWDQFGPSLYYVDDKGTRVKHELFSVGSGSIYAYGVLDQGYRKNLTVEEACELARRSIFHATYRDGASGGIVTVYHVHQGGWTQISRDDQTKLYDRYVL
Test: Trypanosoma cruzi proteasome chymotrypsin-like activity (TcProtChymo) assay.
Assay type: functional
Parameters: scale not given: in the data most compounds retested in dose-response had high values
Settings: 9.37 µM

Going from `Cn1ccc(CN2CCC(COC3CCCC3)CC2)cc1=O` to `NC(=O)C1CCCN(C(=O)c2cnc3c(cnn3C3CCCC3)c2)C1` (stereo not given), the Percent Effect falls from 11.2% to 3.19%.

Going from `CCCC(NC(=O)c1cc(C)ccc1C)c1nnn[nH]1` (stereo not given) to `Cc1cc(C)n(CC2CCCN2C(=O)c2ccc3c(c2)nnn3C)n1` (stereo not given), the Percent Effect rises from 11.7% to 14.9%.

Going from `Cc1ccc(NC2CCN(C(=O)CN(C)C3CC3)CC2)nn1` to `O=C(NCc1ccc(F)cc1)N1CCC(C2OCCO2)CC1`, the Percent Effect rises from 6.69% to 12.4%.

First: CCCOCC(=O)NC1CCc2nc(C)cn2C1 (stereo not given)
Second: COC(=O)CCN1CCCC1c1ccccc1Cl (stereo not given)
The Percent Effect of the first is higher: 17.2% for the first, 5.41% for the second.

Compared with `CNC(=O)c1cc2c(nc1NCC(C)C)CCN(S(=O)(=O)C1CC1)CC2`, `CC(C)n1cc(S(=O)(=O)N2CCCCC2)cn1` is higher in Percent Effect: -7.64% for the first, 15.7% for the second.

Compared with `Cc1cccc(N2CCN(C(=O)CN3CCN(CCO)CC3)CC2)c1`, `N#CCSCCCN1CCCN(C(=O)c2ccccc2)CC1` is lower in Percent Effect: 3.51% for the first, 1.63% for the second.

Going from `CNc1cccc(C2CCCN(C(=O)c3ccncc3)C2)n1` (stereo not given) to `Cc1cncc(C2CCCN(C(=O)c3scnc3C)C2)n1` (stereo not given), the Percent Effect falls from 8.27% to 7.33%.

First: CCN(CC)C(=O)Cn1ccc2cc(NC(=O)C3CCCO3)ccc21 (stereo not given)
Second: Cc1nccn1-c1cc(CNC(=O)CCNC(=O)C2CCCC2)ccn1
The Percent Effect of the first is higher: 16.5% for the first, 5.84% for the second.

Compared with `Cc1nccn1-c1cc(CNC(=O)C(C)(C)C)ccn1`, `Cc1csc(CNC(=O)N(C)Cc2cnn(C)c2)n1` is lower in Percent Effect: 18.1% for the first, 16.5% for the second.

Compared with `CCOc1ccc(C(=O)NS(=O)(=O)c2cncc(Br)c2)cc1OC`, `COc1ccc(NC(=O)NCC(O)c2ccc(F)cc2F)c(OC)c1` (stereo not given) is higher in Percent Effect: 0.517% for the first, 13.2% for the second.

Compared with `CC(C)CNC(=O)CN1C=Nc2ccccc2S1(=O)=O`, `Cc1nn(C)cc1CN1CCC(C2Nc3ccccc3S(=O)(=O)N2)CC1` (stereo not given) is higher in Percent Effect: -1.95% for the first, 7.49% for the second.

First: CC(CNC(=O)N1CCSCC1)Cc1cccs1 (stereo not given)
Second: Cc1noc(-c2ccc(N3CCCC(C(=O)N4CCSCC4)C3)nc2)n1 (stereo not given)
The Percent Effect of the first is lower: 5.83% for the first, 6.57% for the second.

Compared with `NS(=O)(=O)CCNC(=O)c1nnn(-c2ccc(F)cc2)c1C1CC1`, `O=C(NCCOCC(F)(F)F)c1ccc(-c2ccco2)[nH]c1=O` is lower in Percent Effect: 19.5% for the first, 8.29% for the second.

Compared with `O=C(NCCO)Nc1cccc(Cl)c1SC(F)F`, `Cc1ccc(Cl)cc1C(=O)N1CCC2(CC1)c1ccccc1[C@@H](N)[C@@H]2O` is higher in Percent Effect: 13.9% for the first, 19% for the second.

First: Cc1nc(CN2CCCCC2Cn2cncn2)nc2ccccc12 (stereo not given)
Second: Cc1nc(C)n(CC2CCCN(CCCOc3ccccc3)C2)n1 (stereo not given)
The Percent Effect of the first is higher: 20.1% for the first, -1.37% for the second.

First: COCCc1noc(CN2CCN(CC(O)c3ccccc3)CC2)n1 (stereo not given)
Second: COc1ccc(CNC2CCN(CCc3ccncc3)CC2)cc1O
The Percent Effect of the first is lower: 6.69% for the first, 10.6% for the second.

Compared with `Cc1nn(C)c(C)c1C1CCCN1CC(=O)NC(C1CC1)C1CC1` (stereo not given), `Cc1ncsc1CN1CC[C@H]2OCC[C@@]2(C(=O)NC(C)C)C1` is higher in Percent Effect: -3.06% for the first, 0.87% for the second.

First: Cn1ccc(C(=O)NC2CCC23CCN(C(=O)c2ccncc2)CC3)c1 (stereo not given)
Second: CN(CC(=O)N1CCN(c2ncccn2)CC1)c1ccc(Cl)cn1
The Percent Effect of the first is higher: 13.6% for the first, 9.83% for the second.

First: CC(=O)NCCNC(=O)CN1CCN(Cc2nccn2C)C(C)C1 (stereo not given)
Second: CC(C)c1nnc2n1CCN(Cc1csc(CC(=O)N(C)C)n1)C2
The Percent Effect of the first is lower: -2.87% for the first, 11.5% for the second.

Going from `O=C1[C@@H]2CCN(Cc3ccoc3)C[C@@H]2OCCN1Cc1cccnc1` to `O=C(N[C@@H]1CN(Cc2ccc3c(c2)OCO3)[C@@H]2CCCO[C@@H]21)C1CC1`, the Percent Effect rises from 11.4% to 13.2%.
